Bioassay records as filed in PubChem BioAssay.
TDP1 cell CPT – growth inhibition of DT40 Tdp1-/-;hTDP1 cells with camptothecin (screen for TDP1 inhibitors) | chicken DT40 Tdp1-/-;hTDP1 cells + 20 nM CPT, ATP luminescence, 48 h | Potency, µM (titrated, usually from 46.2 µM), without a hit: at the top dose activity change, negative = growth inhibition, actives largely listed as inhibitors | actives 12% (n = 420,000) | AID 686979; note: potency is the fitted concentration of half-maximal effect; nearly all actives have a fitted effect of over 55% in size
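Chicken DT40 Tdp1-/- cells stably complemented with human TDP1 were seeded at 400 cells/well in medium containing 20 nM camptothecin, exposed to pin-transferred compounds, and grown at 37 °C for at least 48 hr. Viability was read as ATP luminescence.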
CtBP-E1A blk – blocks the CtBP interaction with E1A. AID 651724. AlphaScreen GST-E1A/His-CtBP binding, 1536-well; active compounds read low. activity change, % (test concentration not listed). actives 0.49% (n = 340,000); in the data active = activity change below about -65%; inconclusive = mostly about -30% to -63%
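Protein mix (5X: 125 nM each GST-E1A, His-CtBP) was incubated with pinned compound 2 h at 37 deg C in dark, in 50 mM Tris pH 8.0 buffer with 300 mM NaCl. Glutathione donor and nickel acceptor beads followed; AlphaScreen signal read after 1 h.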
Six1-Eya2 inh – inhibitors of human Six1/Eya2 interaction; Q15475+O00167; AlphaScreen GST-Six1/His-Eya2 binding, biochemical; active compounds read low; actives 0.56% (n = 360,000); activity change, % (no concentration beside the values); in the data active = activity change below about -65%; inconclusive = mostly about -30% to -63%
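Homogeneous AlphaScreen proximity assay pairing GST-Six1 with His-tagged Eya2 (added as 5X mix: 250 nM and 500 nM) in 50 mM Tris pH 8.0, 300 mM NaCl, 1 mM TCEP. Glutathione donor and nickel acceptor beads; 1 h, 37 °C, dark.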
TDP1 inh – TDP1 (human) enzyme inhibition; Q9NUW8; Potency, µM (highest dose often 130 µM), for inactives: top-dose activity change, negative = inhibition, actives largely listed as inhibitors; recombinant TDP1, AlphaScreen DNA substrate cleavage; actives 0.28% (n = 350,000); note: potency is the fitted concentration of half-maximal effect; nearly all actives have a fitted effect of over 40% in size
Target sequence (Q9NUW8 whole entry, looked up): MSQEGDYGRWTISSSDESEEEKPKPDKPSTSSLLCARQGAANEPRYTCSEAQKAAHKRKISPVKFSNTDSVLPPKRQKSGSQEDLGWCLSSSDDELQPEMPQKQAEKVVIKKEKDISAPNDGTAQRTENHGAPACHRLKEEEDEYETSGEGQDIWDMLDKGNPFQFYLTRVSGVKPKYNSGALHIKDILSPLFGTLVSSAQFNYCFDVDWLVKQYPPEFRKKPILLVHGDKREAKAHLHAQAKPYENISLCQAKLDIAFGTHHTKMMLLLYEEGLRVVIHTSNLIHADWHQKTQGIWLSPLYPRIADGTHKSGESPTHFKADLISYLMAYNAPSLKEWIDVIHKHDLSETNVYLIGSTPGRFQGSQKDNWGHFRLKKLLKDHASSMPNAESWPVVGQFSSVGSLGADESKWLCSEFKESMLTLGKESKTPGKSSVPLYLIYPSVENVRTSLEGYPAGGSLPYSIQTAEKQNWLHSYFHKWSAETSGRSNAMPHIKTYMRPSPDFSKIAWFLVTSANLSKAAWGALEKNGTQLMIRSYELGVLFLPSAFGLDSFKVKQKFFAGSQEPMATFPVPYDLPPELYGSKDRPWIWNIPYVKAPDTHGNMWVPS
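Recombinant E. coli-expressed Tdp1 (1 nM) preincubated with compound 15 min at RT, then 5'-biotin/3'-phosphotyrosine-FITC DNA substrate (15 nM) added for 5 min. AlphaScreen beads (10 ug/ml) added, 10 min RT; tyrosine-FITC cleavage read as signal loss.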
IL1B secr inh – inflammasome signaling inhibition, IL-1 beta readout; activity change, % at 57.5 µM; actives 4.7% (n = 360,000); AID 743279; THP-1 LPS/ATP IL-1B secretion, AlphaLISA, 16 h; active compounds read low; in the data active = activity change below about -50%; inconclusive = mostly about -30% to -49%
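THP-1 cells pretreated 1 hr with compounds (up to 57.5 uM final), then stimulated with LPS (250 ng/mL final) plus ATP (1.25 mM final); secreted IL-1B measured by AlphaLISA after 16 hr, decreased signal indicating inhibition.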
DT40 TDP1 no CPT – qHTS for Inhibitors of human tyrosyl-DNA phosphodiesterase 1 (TDP1): qHTS in cells in absence of CPT. DT40 Tdp1-/- hTDP1 cells, no CPT, ATP luminescence, 48 h. Potency, µM (highest dose often 46.2 µM), without a hit: at the top dose activity change, negative = growth inhibition, usual class: inhibitors. actives 15% (n = 420,000); note: potency is the fitted concentration of half-maximal effect; nearly all actives have a fitted effect of over 55% in size
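Camptothecin absent (DMSO only). Human TDP1-complemented DT40 knockout cells, 400 cells/well, 37 °C for minimum 48 hr; ATP measured via CellTiter-Glo, 30 min dark incubation, luminescence.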
Active calls of the source: *; ? = inconclusive; . = no result given; ! = not confirmed by another sample; [ ] = dose if it differs, or a comment. Shown are actives, neighbours in structure and some others; about 18% of the full set was active somewhere. Unless noted, calls come from the whole dose curve; as a rule, active = well fitted curve in the direction sought with a large enough effect; inconclusive = small, poorly fitted or top-dose-only effect, or another doubt; inactive = no such curve, though single readings can be large; an effect the other way counts as inactive or inconclusive. % is set by controls: 0 for no effect and ±100 for the full control effect.

SMILES	TDP1 cell CPT	CtBP-E1A blk	Six1-Eya2 inh	TDP1 inh	IL1B secr inh	DT40 TDP1 no CPT
CC(C)(c1ccccc1)c1ccc(OCC2CO2)cc1 (stereo not given)	-1%	37	17	-7%[0.0935 µM]	13	?
Cc1ccn2c(=O)c(C(=O)NC3CCCCC3C)c(O)nc2c1 (stereo not given)	16µM*	-7	11	2%	18	?
CCn1cnc2cc(NCc3ccc(OC)cc3)ccc21	-25%	-4	-9	6%	1	?
C=CCOC(=O)C1=C(C)NC(SCC(=O)NC(=O)OCC)=C(C#N)C1c1cccnc1 (stereo not given)	-4%	6	-5	0%	0	?
O=C(Nc1cc(Cl)cc(Cl)c1)c1ccc(F)c(S(=O)(=O)NC2CCCC2)c1	16µM*	.	.	3%	.	18µM*
Cc1ccc(-c2noc(CSc3nnc(CCc4ccccc4)n3-c3ccccc3)n2)cc1	16µM*	-4	-6	4%	-12	16µM*
CCOc1cccc(CNCCCSc2nnnn2C)c1	0%	.	.	-3%	.	-8%
NC(=S)N/N=C/c1cccc(Br)c1	?	2	1	0%	-17	?
COC(=O)c1ccccc1NS(=O)(=O)c1ccc(NC(C)=O)cc1	-3%	0	19	4%	-84*	-16%
Cc1cc(C(=O)N/N=C/c2ccc([N+](=O)[O-])s2)n[nH]1	5.8µM*	?	-9	-3%	-6	5.2µM*
O=C(NCCN1CCC(n2c(=O)[nH]c3ccccc32)CC1)c1ccccc1Cl	?	1	8	.	-23	?
O=C(C1CCN(S(=O)(=O)c2cccs2)CC1)N1CCN(c2ccccc2F)CC1	-11%	.	.	5%	.	?
N#Cc1ccc(Cl)cc1NC(=O)CSc1cccc[n+]1[O-]	?	0	23	1%	18	23µM*
CC(CCc1ccccc1)NC(=O)C1CCCN(C(=O)c2cc3sccc3n2C)C1 (stereo not given)	18µM*	-16	-9	1%	-12	15µM*
O=c1c(NCc2cccs2)nccn1-c1ccc(F)cc1	-17%	.	.	3%	.	?
O=C(NNC(=S)Nc1ccc(Cl)cc1Cl)c1ccncc1	-17%	5	-3	-2%	-1	16µM*
CC1(C)CC2CC(C)(CN2C(=O)c2cc(-c3ccccc3O)on2)C1 (stereo not given)	?	0	-1	7%	21	13µM*
CCC(C)(C)C(=O)O[C@H]1C[C@@H](C)C=C2C=C[C@H](C)[C@H](CC[C@@H]3C[C@@H](O)CC(=O)O3)[C@H]21	3%[21.1 µM]	-9	-1	.	9	21µM*!
Cc1nc(SCC(=O)Nc2cc(C(N)=O)cc(C(N)=O)c2)c2c(C)c(C)sc2n1	5%	288	24	10µM*	5	8%
COc1ccc(CNC(=O)c2cc3cccc(OC)c3oc2=N)cc1	-20%	6	-1	0%	0	?
CC(=O)/C(=C\Nc1ccc(OCc2ccccc2)cc1)c1ccccc1	18µM*	7	4	0%	-6	29µM*
O=C(CSc1ccc(Cl)cc1)NC(=O)NCc1ccco1	16µM*	-1	-11	2%	-83*	?
O=C(COc1ccccc1Cl)N(Cc1ccco1)Cc1ccco1	?	.	.	5%	.	23µM*
Cc1ccc2c(CSc3nc4nc(C)cc(C)n4n3)cc(=O)oc2c1	-2%	1	-7	-5%	-6	-25%
COC(=O)Cn1c(CN2CCN(c3ccc(OC)cc3)CC2)nc2c1c(=O)[nH]c(=O)n2C	11%	.	.	-4%	.	-2%
SMILES	TDP1 cell CPT	CtBP-E1A blk	Six1-Eya2 inh	TDP1 inh	IL1B secr inh	DT40 TDP1 no CPT
O=C(Nc1cc(Cl)ccc1O)c1cc2nc(-c3ccc4c(c3)OCO4)cc(C(F)(F)F)n2n1	-25%	.	.	2%	.	?
O=C1/C(=C/c2ccncc2)CCc2ccccc21	?	.	-7	3%	-102*	23µM*
CCN(C(=O)COC(=O)c1ccco1)c1c(N)n(Cc2ccccc2)c(=O)[nH]c1=O	-11%	-7	-6	5%	-1	3%
Cc1cccc(N=Nc2c(C)nn(-c3ccccc3)c2N)c1C	?	?	?	10%	0	?
Cc1cc(C(F)(F)F)cc(NNC(=O)NC(=O)c2ccc(Cl)cc2)n1	?	3	14	.	12	?
COc1ccc(C2C=C(c3ccccc3)Nc3nc(NS(=O)(=O)c4ccccc4)nn32)cc1 (stereo not given)	?	.	.	0%	.	?
Cc1cc(Cl)ccc1OCCCC(=O)NCCCn1ccnc1	?	8	4	1%	-5	?
Cn1nnnc1SCCCNCc1cccc(OCc2ccc(F)cc2)c1	?	.	.	-2%	.	23µM*
CCN(CC(=O)Nc1ccc(OC)c(OC)c1)CC(=O)Nc1ccccc1C(F)(F)F	?	3	28	.	-11	?
COc1ccc(CCNc2nc(SCc3ccccc3Cl)nc3ccccc23)cc1OC	8.2µM*	.	.	-3%	.	4.6µM*
CN(C)c1nc(-c2cccs2)cc(C(F)(F)F)c1C#N	6%	105	112	.	.	-29%
COc1ccc(CN(C)C(=O)c2cc(-c3ccccc3)nc3ccc(C)cc23)c(OC)c1OC	18µM*	-5	-9	3%	-64*	16µM*
COc1ccc(N2C(N)=C(C#N)C(c3ccsc3)C3=C2CCCC3=O)c(OC)c1 (stereo not given)	4%	1	-13	-5%	-2	1%
CN(C)S(=O)(=O)c1ccc(NC(=O)N2CCN(c3cccc(C(F)(F)F)c3)CC2)cc1	3.7µM*	-3	-6	6%	-4	2.6µM*
CCOC(=O)c1oc2ccc(S(=O)(=O)n3nc(-c4ccc(OC)cc4)cc3N)cc2c1C	2.9µM*	3	-4	3%	18	2.9µM*
COc1ccc(CN2C(=O)C(C)N(C(=O)c3c(F)cccc3F)c3ccccc32)cc1 (stereo not given)	13µM*	.	-3	.	8	8.2µM*
CCn1c(=O)cc(OCC(=O)N2CCN(c3ccc(C)cc3)C(C)C2)c2ccccc21 (stereo not given)	7.3µM*	.	.	6%	.	6.5µM*
